According to the supplement of paper PMC12636033:
± gives the standard deviation of the averaged measurements. Whole data set: some 33,000 sequences, median “E-score (rank enrichment, -0.5 to 0.5)” near -0.0043, cut for the highest 2% near 0.24. This is one part of a sample in which the highest values are shown more often than they occur.

What follows are sequences tested on 2Sp-muMax20 (muMax20 with two 2,6-bis(methyl)pyridine Cys staples) (assay: PBM 8-mer E-score (E-score (rank enrichment, -0.5 to 0.5)); higher = stronger preferential binding).
Protocol: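 Protein binding microarray (universal PBM chip covering all 10-mers in fixed probe flanks) with chemically synthesized human Max(13-93) bHLH-LZ analogs (not full-length Max) bearing noncanonical residues (hArg, Tha, Aib, Nle at 65) and aromatic Cys staples. Read-out per 8-mer (and its reverse complement): E-score (rank-based enrichment, -0.5 to 0.5) and Z-score of median probe intensity.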

In order of rising “PBM 8-mer E-score” value:
1. GCCCGGGA  -0.254 ± 0.03
2. GAGGTCCC  -0.243 ± 0.0028
3. CCCCCGAA  -0.24 ± 0.13
4. CAGAGGTC  -0.182 ± 0.051
5. CGCTCCTA  -0.177 ± 0.024
6. CCCAAAGC  -0.158 ± 0.047
7. CGGCGGAG  -0.149 ± 0.039
8. GACCTGCC  -0.149 ± 0.014
9. AGCTAGAC  -0.14 ± 0.029
10. CGGGACGA  -0.1379 ± 0.00041
11. GGCGCTAA  -0.136 ± 0.035
12. CAGCAACG  -0.129 ± 0.075
13. CCGTGACG  -0.127 ± 0.12
14. GAGCCGAA  -0.123 ± 0.12
15. TCGTGAAA  -0.115 ± 0.084
16. GATCAACA  -0.111 ± 0.05
17. ACCTCCAC  -0.105 ± 0.0033
18. CTGCTCGC  -0.104 ± 0.0046
19. AGGAGGGC  -0.104 ± 0.14
20. CCAAGGGG  -0.104 ± 0.046
21. ATGCGCCG  -0.102 ± 0.045
22. GCAGATCC  -0.0702 ± 0.063
23. TTAGTCAA  -0.0593 ± 0.046
24. ACCAATAG  -0.0592 ± 0.066
25. GCGCTCCC  -0.0536 ± 0.052
26. AGAGTCAA  -0.0327 ± 0.08
27. CTGTGATA  -0.0212 ± 0.031
28. GGCGAGAC  -0.0185 ± 0.036
29. CTGTGAAA  -0.00932 ± 0.11
30. CGCCCTAC  -0.00866 ± 0.015
31. AAGGCATT  -0.0085 ± 0.05
32. TAGCGGCA  -0.00468 ± 0.025
33. GCTATGCC  -0.00318 ± 0.017
34. AGTGCACA  -0.000545 ± 0.11
35. AGGAGGGA  0.000855 ± 0.036
36. GATAATGA  0.00488 ± 0.095
37. CATCTTGA  0.00562 ± 0.03
38. CTAACATC  0.0136 ± 0.022
39. ATGCCTAG  0.0159 ± 0.081
40. ACTCACTG  0.0171 ± 0.1
41. AACTTGTA  0.0176 ± 0.02
42. AGTAGGGA  0.0183 ± 0.02
43. TCCTTTAA  0.0188 ± 0.023
44. CTCGATCA  0.0252 ± 0.013
45. AAATCCAA  0.0276 ± 0.05
46. ACGTGAAC  0.0294 ± 0.091
47. TGATGCCA  0.033 ± 0.029
48. GACTATAA  0.0335 ± 0.072
49. ATACTGAC  0.0362 ± 0.0098
50. CCCACTGA  0.0382 ± 0.01
51. CTACTTTA  0.0402 ± 0.06
52. AGTCTCGA  0.0438 ± 0.016
53. ATAACAAC  0.0625 ± 0.012
54. AGTAGGGC  0.0658 ± 0.099
55. AGTATCAG  0.0699 ± 0.071
56. ACCAAAGC  0.0731 ± 0.02
57. AACAGTAC  0.0773 ± 0.0098
58. CATGGCAG  0.0778 ± 0.016
59. AAATATAC  0.087005 ± 2.1e-05
60. TATCAGGA  0.0871 ± 0.048
61. AAAAATAA  0.0898 ± 0.087
62. ATGAGGGA  0.0977 ± 0.073
63. GTTACATA  0.106 ± 0.096
64. GTGTGAAA  0.11 ± 0.0048
65. ATGAGGGC  0.115 ± 0.015
66. AAAAATAG  0.122 ± 0.058
67. TATCTTGA  0.123 ± 0.099
68. AATAATGG  0.126 ± 0.043
69. AAATATCA  0.132 ± 0.038
70. GAATCCAA  0.132 ± 0.0084
71. ACCAATAC  0.139 ± 0.021
72. TATCAACA  0.139 ± 0.05
73. ATCTCACA  0.141 ± 0.066
74. AATAATGC  0.143 ± 0.1
75. ACGGGATA  0.146 ± 0.0045
76. AAATATAG  0.148 ± 0.036
77. ACGTGACC  0.149 ± 0.063
78. GTGTGATA  0.15 ± 0.061
79. CAATATAA  0.152 ± 0.1
80. CATAATGA  0.1647 ± 0.0015
81. ACGTGATC  0.17 ± 0.081
82. AAATAAAA  0.175 ± 0.059
83. ATACTGTC  0.183 ± 0.041
84. ATACTTTG  0.185 ± 0.015
85. AACTATAA  0.199 ± 0.015
86. GAATATAA  0.215 ± 0.056
87. ATAACAAG  0.221 ± 0.044
88. ACGTGATA  0.222 ± 0.02
89. ATAACATG  0.229 ± 0.027
90. AATAATGA  0.238 ± 0.017
91. ATACTGAT  0.2387 ± 0.00027
92. ATGAGGGG  0.24 ± 0.05
93. AGTAGGGG  0.24 ± 0.072
94. AATAATGT  0.241 ± 0.044
95. TAATATAA  0.242 ± 0.035
96. ACGTGAAA  0.243 ± 0.025
97. AAAAATAT  0.244 ± 0.024
98. ACGTGATG  0.244 ± 0.0044
99. ATAACAAT  0.244 ± 0.022
100. AAATATAA  0.255 ± 0.03
101. ATACTTTA  0.255 ± 0.07
102. TAATCCAA  0.256 ± 0.031
103. ACCAATAT  0.258 ± 0.045
104. TACTATAA  0.261 ± 0.011
105. AATCAACA  0.262 ± 0.024
106. GATCTTGA  0.263 ± 0.086
107. AGGAGGGG  0.269 ± 0.0072
108. ATGTGATA  0.288 ± 0.051
109. AAATATAT  0.3135 ± 0.00093
110. ATGTGAAA  0.319 ± 0.026
